According to PubChem BioAssay:
Calls of active or inactive are those of the source.

Tests used:
[1] = small molecules captured by biotinylated probe aFSTL3 – biochemical, small-molecule microarray, fluorescence 635/667, stem cell growth factor project, primary screen (AID 1064); conditions: higher = more signal;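 further: measures binding of the biotinylated anti-FSTL3 antibody to printed compounds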
[2] = binders from COS7 lysate, DM2A8 probe, primary screen, torsin A project, cell lysate, small-molecule microarray, fluorescence 635/667 (AID 1065); conditions: higher = more signal, COS7 lysate expressing mutant human TOR1A
[3] = small molecules captured by biotinylated probe aFGF2 – biochemical, small-molecule microarray, fluorescence 635/667, stem cell growth factor project, primary screen (AID 1067); conditions: higher = more signal;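 further: measures binding of biotinylated aFGF2 protein to printed compounds on slides; z-score merges feature fluorescence and signal-to-noise across triplicate slides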
[4] = small molecules captured by biotinylated probe aFGF10 – biochemical, small-molecule microarray, fluorescence 635/667, stem cell growth factor project, primary screen (AID 1071); conditions: higher = more signal;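 further: score merges 667 nm spot intensity and signal to noise from triplicate slides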
[5] = target: Neurogenic locus notch homolog protein 2 (Homo sapiens) (UniProt Q04721); experiment: small molecules binding Notch2 protein – biochemical, small-molecule microarray, 635 nm fluorescence, stem cell growth factors, primary screen (AID 1073); conditions: higher = more signal
[6] = target: Pro-neuregulin-1, membrane-bound isoform (Homo sapiens) (UniProt Q02297); experiment: small molecules binding neuregulin-1 protein – biochemical, small-molecule microarray, fluorescence 635/667, psychiatric disease protein project, primary screen (AID 1075); conditions: NRG1 binding, 635 nm fluorescence, higher = more signal;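 further: score combines 667 nm spot fluorescence with signal to noise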
[7] = system: Neuregulin-1 EGF-like domain; experiment: small molecules binding NRG1 EGF domain – biochemical, small-molecule microarray, 635 nm fluorescence, primary screen (AID 1081); conditions: higher = more signal;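 further: binding of the protein to compounds printed on small-molecule microarray slides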
[8] = FRG1 expression reporter modulators in myotubes – cell-based, C2C12 myotubes, firefly/Renilla luciferase, luminescence, FRG1 inhibition for FSHD, primary screen (AID 1084); conditions: FRG1 promoter luciferase, higher = more signal, called active from +8 up or from −8 down
[9] = small molecules captured by biotinylated probe aFST – biochemical, small-molecule microarray, fluorescence 635/667, stem cell growth factor project, primary screen (AID 1086); conditions: higher = more signal;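 further: score merges 667 nm fluorescence with signal-to-noise of each printed compound spot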
[10] = binders of probe aHhip on microarray, primary screen, stem cell growth factor project, biochemical, small-molecule microarray, fluorescence 635/667 (AID 1087); conditions: higher = more signal;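 further: score merges spot fluorescence at 667nm with spot signal to noise ratio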
[11] = system: PRMT1 (protein arginine N-methyltransferase 1); experiment: small molecules binding arginine methyltransferase PRMT1 – biochemical, small-molecule microarray, 635 nm fluorescence, primary screen (AID 1088); conditions: higher = more signal;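 further: binding of Prmt1 protein to compounds spotted on small-molecule microarray slides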
[12] = growth effects on S. cerevisiae YJM789 – YJM789 clinical isolate, OD600, 24 h, basal, primary screen (AID 1089); conditions: higher = more signal, called active from +8 up or from −8 down;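 further: growth of clinical yeast isolate S. cerevisiae YJM 789 seeded 1000 cells per well; test concentration not given here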
[13] = S. pombe growth modifiers, basal conditions – strain 972, OD600, 24 h, no modulator, primary screen (AID 1090);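 further: basal condition with compound alone and no growth modifier present; test concentration not given here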; conditions: S. pombe 972 growth, higher = more signal, called active from +8 up or from −8 down
[14] = budding yeast growth modifiers under rapamycin – strain BY4716, OD600, 96 h, primary screen (AID 1091); further: test concentration not given here; conditions: S. cerevisiae BY4716 + rapamycin, higher = more signal, called active from +8 up or from −8 down
[15] = target: Torsin-1A-interacting protein 2 (Homo sapiens) (UniProt Q8NFQ8); experiment: small molecules binding lysate-expressed LULL1 – cell lysate, human LULL1 lysate, 635/667 nm fluorescence, primary screen (AID 1092); conditions: small-molecule microarray, hLULL1 lysate binding, 635 nm fluorescence; higher = more signal;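 further: probe is lysate of COS7 cells overexpressing human LULL1; score merges per-feature 667 nm fluorescence with signal-to-noise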
[16] = optical density change of DRC41 E. coli – strain DRC41, OD650, 24 h, E. coli filamentation project, primary screen (AID 1093);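 further: MC1000 strain lacking acrAB efflux and sulA so SOS filamentation is blocked; test concentration not given here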; conditions: E. coli DRC41 growth, higher = more signal, called active from +8 up or from −8 down
[17] = probe aLefty2 binding to arrayed compounds – biochemical, biotinylated probe, 635/667 nm fluorescence, primary screen (AID 1094); conditions: small-molecule microarray, higher = more signal;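 further: score merges spot fluorescence near 667 nm with spot signal-to-noise ratio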
[18] = system: Noggin (protein binding on small-molecule microarray); experiment: small molecules binding Noggin protein – biochemical, 635/667 nm fluorescence, primary screen (AID 1095); conditions: 635 nm fluorescence, higher = more signal;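 further: score merges 667 nm feature fluorescence with signal to noise over triplicate slides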
[19] = target: Neurogenic locus notch homolog protein 3 (Homo sapiens) (UniProt Q9UM47); experiment: small molecules binding NOTCH3 protein – biochemical, 635/667 nm fluorescence, primary screen (AID 1096); conditions: small-molecule microarray, 635 nm fluorescence, higher = more signal
[20] = probe aEGFR binding to arrayed compounds – biochemical, biotinylated probe, 635/667 nm fluorescence, primary screen (AID 1097); conditions: small-molecule microarray, higher = more signal;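 further: probe is a biotinylated anti-EGFR antibody binding compounds printed on slides; score combines fluorescence near 667 nm and signal to noise of each spot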

Chain of Pro-neuregulin-1, membrane-bound isoform (Homo sapiens) (Q02297 whole entry, looked up, the tested form may be a part, canonical isoform): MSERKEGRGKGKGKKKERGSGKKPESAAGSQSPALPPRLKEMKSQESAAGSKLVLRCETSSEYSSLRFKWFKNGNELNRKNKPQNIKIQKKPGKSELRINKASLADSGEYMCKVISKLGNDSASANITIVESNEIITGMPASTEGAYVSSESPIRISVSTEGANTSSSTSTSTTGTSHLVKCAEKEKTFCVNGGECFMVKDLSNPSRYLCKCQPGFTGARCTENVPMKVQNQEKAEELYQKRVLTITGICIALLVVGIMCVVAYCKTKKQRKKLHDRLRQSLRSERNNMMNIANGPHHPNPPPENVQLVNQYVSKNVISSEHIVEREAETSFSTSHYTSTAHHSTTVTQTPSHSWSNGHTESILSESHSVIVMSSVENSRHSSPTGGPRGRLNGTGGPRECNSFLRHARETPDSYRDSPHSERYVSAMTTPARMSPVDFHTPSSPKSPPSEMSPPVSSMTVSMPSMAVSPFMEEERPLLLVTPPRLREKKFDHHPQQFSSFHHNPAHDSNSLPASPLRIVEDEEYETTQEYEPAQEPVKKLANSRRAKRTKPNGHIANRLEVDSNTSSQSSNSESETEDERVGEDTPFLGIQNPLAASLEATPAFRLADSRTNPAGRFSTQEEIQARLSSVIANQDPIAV
Chain of Neurogenic locus notch homolog protein 2 (Homo sapiens) (Q04721 whole entry, looked up, canonical isoform): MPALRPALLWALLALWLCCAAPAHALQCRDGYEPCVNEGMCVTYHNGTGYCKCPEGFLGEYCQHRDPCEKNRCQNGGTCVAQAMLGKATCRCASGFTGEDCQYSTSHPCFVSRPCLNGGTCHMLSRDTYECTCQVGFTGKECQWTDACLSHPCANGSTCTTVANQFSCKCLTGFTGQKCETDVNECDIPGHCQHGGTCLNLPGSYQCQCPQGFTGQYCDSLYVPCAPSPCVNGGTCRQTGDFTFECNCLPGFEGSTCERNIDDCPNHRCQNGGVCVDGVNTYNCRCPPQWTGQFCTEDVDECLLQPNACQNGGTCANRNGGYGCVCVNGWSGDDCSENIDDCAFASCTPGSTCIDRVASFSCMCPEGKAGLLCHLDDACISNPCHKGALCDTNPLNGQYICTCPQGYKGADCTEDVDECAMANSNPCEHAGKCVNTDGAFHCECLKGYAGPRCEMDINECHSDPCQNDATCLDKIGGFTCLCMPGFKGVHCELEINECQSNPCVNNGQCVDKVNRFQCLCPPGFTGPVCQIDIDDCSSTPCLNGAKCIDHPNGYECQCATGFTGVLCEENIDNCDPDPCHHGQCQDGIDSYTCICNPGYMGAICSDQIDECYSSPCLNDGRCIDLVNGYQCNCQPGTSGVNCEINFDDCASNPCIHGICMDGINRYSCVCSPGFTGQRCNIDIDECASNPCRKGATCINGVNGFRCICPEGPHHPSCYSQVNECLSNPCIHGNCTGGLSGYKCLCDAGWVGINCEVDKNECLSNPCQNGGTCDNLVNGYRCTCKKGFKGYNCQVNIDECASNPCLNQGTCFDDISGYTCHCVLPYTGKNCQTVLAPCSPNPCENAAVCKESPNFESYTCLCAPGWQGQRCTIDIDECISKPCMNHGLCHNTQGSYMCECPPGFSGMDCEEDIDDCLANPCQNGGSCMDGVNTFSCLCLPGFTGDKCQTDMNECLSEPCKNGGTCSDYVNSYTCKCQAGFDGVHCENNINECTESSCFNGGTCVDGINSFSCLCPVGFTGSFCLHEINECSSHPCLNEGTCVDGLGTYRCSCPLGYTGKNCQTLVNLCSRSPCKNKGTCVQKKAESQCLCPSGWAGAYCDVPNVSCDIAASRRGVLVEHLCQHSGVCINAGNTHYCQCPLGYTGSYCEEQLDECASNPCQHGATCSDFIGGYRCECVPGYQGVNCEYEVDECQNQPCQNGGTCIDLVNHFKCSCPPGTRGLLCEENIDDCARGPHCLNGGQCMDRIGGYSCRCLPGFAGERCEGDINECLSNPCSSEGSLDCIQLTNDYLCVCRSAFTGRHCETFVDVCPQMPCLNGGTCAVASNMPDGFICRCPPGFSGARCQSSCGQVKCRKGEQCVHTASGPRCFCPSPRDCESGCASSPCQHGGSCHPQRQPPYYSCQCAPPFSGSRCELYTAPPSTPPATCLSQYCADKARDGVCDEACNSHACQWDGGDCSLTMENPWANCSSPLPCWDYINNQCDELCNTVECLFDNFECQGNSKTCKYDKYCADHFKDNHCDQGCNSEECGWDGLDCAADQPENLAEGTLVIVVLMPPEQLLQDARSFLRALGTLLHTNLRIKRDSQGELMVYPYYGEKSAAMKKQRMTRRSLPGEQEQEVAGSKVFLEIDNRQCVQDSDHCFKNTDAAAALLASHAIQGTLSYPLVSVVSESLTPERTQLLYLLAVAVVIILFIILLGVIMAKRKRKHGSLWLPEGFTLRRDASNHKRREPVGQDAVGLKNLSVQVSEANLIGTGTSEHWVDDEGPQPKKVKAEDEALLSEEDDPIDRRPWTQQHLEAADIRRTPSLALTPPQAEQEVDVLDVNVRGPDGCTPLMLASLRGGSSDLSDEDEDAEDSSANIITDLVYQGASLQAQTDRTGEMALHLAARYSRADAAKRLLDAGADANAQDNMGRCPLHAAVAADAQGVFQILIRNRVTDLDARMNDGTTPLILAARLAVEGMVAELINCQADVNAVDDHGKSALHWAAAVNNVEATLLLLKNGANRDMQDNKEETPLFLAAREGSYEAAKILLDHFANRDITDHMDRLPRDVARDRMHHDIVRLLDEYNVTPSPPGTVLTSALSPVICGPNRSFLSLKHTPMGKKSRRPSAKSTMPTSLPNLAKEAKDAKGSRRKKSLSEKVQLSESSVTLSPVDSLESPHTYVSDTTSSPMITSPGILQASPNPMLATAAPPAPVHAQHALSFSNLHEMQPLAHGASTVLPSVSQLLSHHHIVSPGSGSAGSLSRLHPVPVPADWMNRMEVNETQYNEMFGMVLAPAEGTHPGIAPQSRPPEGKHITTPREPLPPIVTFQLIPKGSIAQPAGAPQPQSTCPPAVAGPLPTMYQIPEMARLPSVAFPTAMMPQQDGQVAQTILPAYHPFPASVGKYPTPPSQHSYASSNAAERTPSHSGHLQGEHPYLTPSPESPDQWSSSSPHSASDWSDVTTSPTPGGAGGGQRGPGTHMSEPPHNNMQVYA
Chain of Torsin-1A-interacting protein 2 (Homo sapiens) (Q8NFQ8 whole entry, looked up): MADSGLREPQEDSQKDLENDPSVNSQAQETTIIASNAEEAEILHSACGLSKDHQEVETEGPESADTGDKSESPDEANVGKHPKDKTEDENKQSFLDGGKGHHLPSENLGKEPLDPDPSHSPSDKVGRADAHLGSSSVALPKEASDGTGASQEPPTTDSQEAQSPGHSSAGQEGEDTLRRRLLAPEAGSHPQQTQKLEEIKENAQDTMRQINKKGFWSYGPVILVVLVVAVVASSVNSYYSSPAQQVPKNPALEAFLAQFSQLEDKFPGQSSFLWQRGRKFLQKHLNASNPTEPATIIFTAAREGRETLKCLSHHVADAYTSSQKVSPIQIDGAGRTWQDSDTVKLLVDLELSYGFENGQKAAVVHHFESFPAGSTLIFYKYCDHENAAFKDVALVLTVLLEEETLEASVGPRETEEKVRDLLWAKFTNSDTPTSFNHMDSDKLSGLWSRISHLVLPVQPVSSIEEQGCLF

Structure (SMILES)	composite z-score [1]	composite z-score [2]	composite z-score [3]	composite z-score [4]	composite z-score [5]	composite z-score [6]	composite z-score [7]	z-score [8]	composite z-score [9]	composite z-score [10]	composite z-score [11]	z-score [12]	z-score [13]	z-score [14]	composite z-score [15]	z-score [16]	composite z-score [17]	composite z-score [18]	composite z-score [19]	composite z-score [20]
C[N+](C)(C)CCCC[C@@H]1NC(=O)[C@@H]2C[C@H](C(=O)NCCCCCNC(=O)CS)[C@H](c3cccc(OCCO)c3)N2C1=O	-0.129	0.5	0.0402	0.294	0.151	0.634	1.21	-0.669 (inactive)	-0.0763	0.138	0.749	0.539 (inactive)	-0.879 (inactive)	0.378 (inactive)	0.743	0.906 (inactive)	0.115	0.505	-0.296	0.0338
[N-]=[N+]=NCc1ccccc1C[C@]1(C(=O)NCCN2CCOCC2)N=C(c2ccc(OCCCO)cc2)O[C@H]1c1ccccc1	0.081	0.205	-0.0085	0.713	0.0617	1.32	1.26	-0.849 (inactive)	0.632	-0.0296	1.54	-2.01 (inactive)	-0.85 (inactive)	-2.06 (inactive)	3.22	0.677 (inactive)	-0.0519	1.88	0.626	-0.0382
COc1ccc(CCNC(=O)[C@@H]2c3ccccc3C(=O)N(Cc3ccccc3)[C@H]2c2ccc(CO)cc2)cc1	0.262	1.24	-0.0866	-0.101	-0.117	-0.0744	1.2	-2.26 (inactive)	0.0887	3.74	1.55	-1.34 (inactive)	-0.586 (inactive)	-0.332 (inactive)	3.23	1.95 (inactive)	0.06	0.107	0.233	-0.0978
O=C(O)[C@]1(CCS(=O)(=O)c2ccccc2)N=C(c2ccc(OCCCO)cc2)O[C@@H]1c1ccccc1	1.19	-0.106	0.115	-0.0267	0.506	1.13	1.05	0.694 (inactive)	0.914	0.744	0.464	-0.15 (inactive)	-2.3 (inactive)	-0.961 (inactive)	3.4	0.0201 (inactive)	0.337	-0.116	-0.687	0.0021
CC(C)(C)N1CC=CC23O[C@@H]4C=CCCOC(=O)C4[C@H]2C(=O)N(CCCO)[C@@H]3C1=O (stereo not given in full)	0.248	-0.527	-0.181	-0.642	-1.5	-0.509	-0.174	0.489 (inactive)	-0.383	-0.0994	-1.49	0.0588 (inactive)	-0.37 (inactive)	-0.199 (inactive)	-1.09	1.04 (inactive)	-0.195	-0.399	-1.7	-0.268
COC(=O)[C@@]1(Cc2ccc(OC)cc2)[C@H]2c3cc(C(=O)N4CCCC4)n(CCF)c3C[C@H]2CN1C(=O)c1ccccc1	3.09	-0.334	0.972	1.44	1.66	2.27	1.43	1.37 (inactive)	3.23	3	0.669	0.366 (inactive)	1.13 (inactive)	0.4 (inactive)	3.56	-1.09 (inactive)	1.64	-0.183	1.12	1.37
CC(C)(C)OC(=O)CC[C@]1(C(=O)O)COC(c2ccc(OCCCO)cc2)=N1	0.303	2.38	-0.0279	-0.011	0.541	1.98	1.45	0.394 (inactive)	0.556	-0.0296	-1.22	0.923 (inactive)	0.179 (inactive)	0.197 (inactive)	1.29	-0.079 (inactive)	0.12	-1.09	-0.463	-0.0575
CN(C)C(=O)[C@@]1(CCC(=O)OC(C)(C)C)N=C(c2ccc(OCCCO)cc2)O[C@H]1c1ccccc1N=[N+]=[N-]	0.294	1.45	0.0168	0.739	1.2	1.96	1.52	0.768 (inactive)	1.79	0.245	1.54	0.82 (inactive)	0.217 (inactive)	0.701 (inactive)	3.82	-0.0123 (inactive)	0.126	1.09	1.09	0.101
CCOC(=O)C[C@H]1[C@H](OC(=O)Cc2ccc3c(c2)OCO3)[C@@H](NC(=O)c2ccccc2)c2cc(OCCCO)ccc2N1C(=O)c1ccccc1	-0.23	0.122	-0.0687	0.346	0.228	-0.109	0.895	-1.73 (inactive)	0.0452	-0.0237	0.267	-0.0172 (inactive)	-0.462 (inactive)	0.205 (inactive)	1.27	1.48 (inactive)	-0.166	0.53	0.713	-0.125
COC(=O)[C@@]1(Cc2ccccc2)[C@H]2c3cc(C(=O)N4CCCC4)n(Cc4ccc(OC(F)(F)F)cc4)c3C[C@H]2CN1C(=O)c1ccccc1	1.38	-0.277	0.337	0.42	1.72	1.62	1.18	0.705 (inactive)	1.73	0.405	0.325	1.54 (inactive)	1.5 (inactive)	3.42 (inactive)	3.29	-1.43 (inactive)	0.961	0.0283	1.04	0.647
